pPAFAH FP inh = pPAFAH enzyme inhibitors, primary screen, biochemical, fluorescence polarization, human. inhibition, % at 3.39 µM. recombinant pPAFAH, FP-rhodamine probe fluorescence polarization. AID 463082, 2010. hit rate 1.5% among 330,000. Platelet-activating factor acetylhydrolase (Homo sapiens), Q13093;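 active = inhibition above the mean inhibition across the screen plus 3 SD, cut at about 25% in these data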;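 note: inhibitors block binding of the rhodamine activity-based probe so polarization drops; 0% = enzyme with DMSO and 100% = wells lacking pPAFAH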
Target sequence (Q13093 whole entry, looked up): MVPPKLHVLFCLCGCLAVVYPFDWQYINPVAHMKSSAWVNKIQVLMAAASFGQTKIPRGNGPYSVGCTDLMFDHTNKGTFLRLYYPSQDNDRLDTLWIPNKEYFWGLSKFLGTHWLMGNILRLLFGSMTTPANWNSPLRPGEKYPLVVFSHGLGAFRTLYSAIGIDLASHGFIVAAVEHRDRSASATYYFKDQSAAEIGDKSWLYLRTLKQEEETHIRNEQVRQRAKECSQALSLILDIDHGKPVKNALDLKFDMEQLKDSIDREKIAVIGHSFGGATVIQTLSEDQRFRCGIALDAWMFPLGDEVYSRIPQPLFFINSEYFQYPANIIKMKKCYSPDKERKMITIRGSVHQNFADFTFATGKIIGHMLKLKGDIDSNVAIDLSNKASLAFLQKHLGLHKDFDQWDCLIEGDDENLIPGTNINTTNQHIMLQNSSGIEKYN
Fam108B inh = mouse Fam108B serine hydrolase inhibitors, primary screen, counter-screen for RBBP9 inhibitor project, biochemical, fluorescence polarization; AID 1947, 2009; inhibition, % at 9.51 µM; hit rate 0.33% among 300,000; recombinant Fam108B, FP-Rh probe fluorescence polarization;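 active = inhibition above the screen mean inhibition plus 3 SD, computed separately per campaign, cut at about 18% in these data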;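 note: inhibitors lower polarization as less probe binds the enzyme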
PAFAH1B3 inh = PAFAH1B3 enzyme inhibitors, primary screen, biochemical, fluorescence polarization, human. Platelet-activating factor acetylhydrolase IB subunit alpha1 (Homo sapiens), Q15102. recombinant PAFAH1B3, FP-rhodamine probe. inhibition, % at 3.39 µM. hit rate 0.28% among 340,000;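 active = inhibition above the screen-wide average of all tested compounds plus 3 SD, cut at about 25% in these data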;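 note: 0% = enzyme with DMSO only and 100% = wells lacking PAFAH1B3 protein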
Target sequence (Q15102 whole entry, looked up): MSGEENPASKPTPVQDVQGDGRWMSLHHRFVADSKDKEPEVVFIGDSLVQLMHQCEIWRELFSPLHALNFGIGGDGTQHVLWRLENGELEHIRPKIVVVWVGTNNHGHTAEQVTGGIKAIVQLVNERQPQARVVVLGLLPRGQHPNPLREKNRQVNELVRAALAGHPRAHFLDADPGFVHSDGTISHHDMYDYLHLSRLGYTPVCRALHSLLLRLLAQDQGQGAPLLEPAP
PME-1 primary = PME-1 inhibitors via competitive probe labeling, primary screen, biochemical, fluorescence polarization, FP-Rh probe, HTS. AID 2130, 2009. Protein phosphatase methylesterase 1 (Homo sapiens), Q9Y570. inhibition, % at 5.9 µM. hit rate 0.53% among 320,000. recombinant PME-1;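 active = inhibition above the campaign mean of all compounds plus 3 SD, cut at about 26% in these data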;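 note: competitive labeling of PME-1 active site by serine hydrolase directed probe; 0% = PME-1 with DMSO and 100% = wells lacking PME-1 enzyme; inhibitors block probe labeling so polarization falls and inhibition rises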
PAFAH2 inh = PAFAH2 enzyme inhibitors, primary screen, biochemical, fluorescence polarization, human | Platelet-activating factor acetylhydrolase 2, cytoplasmic (Homo sapiens), Q99487 | inhibition, % at 3.39 µM | recombinant PAFAH2, FP-rhodamine activity probe | hit rate 0.99% among 340,000;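 active = inhibition above the mean over all tested compounds plus 3 SD, cut at about 30% in these data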;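 note: inhibitors block probe labeling of enzyme so polarization drops; 0% = enzyme with DMSO and 100% = wells lacking PAFAH2 protein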
PAFAH1B2 inh = PAFAH1B2 enzyme inhibitors, primary screen, biochemical, fluorescence polarization, human | recombinant PAFAH1B2, FP-rhodamine activity probe | inhibition, % at 3.39 µM | Platelet-activating factor acetylhydrolase IB subunit alpha2 (Homo sapiens), P68402 | AID 492953, 2010 | hit rate 1.2% among 340,000;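 active = inhibition above the mean of all tested compounds plus 3 SD, cut at about 24% in these data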;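 note: 0% = enzyme with DMSO and 100% = wells lacking PAFAH1B2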
pPAFAH confirm = pPAFAH (PLA2G7) enzyme inhibitors, confirmation, biochemical, fluorescence polarization, human | shares compounds with pPAFAH FP inh | recombinant pPAFAH, FP-Rh probe fluorescence polarization | inhibition, % at 3.39 µM | hit rate 72% among 2,300;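 active = mean inhibition of the triplicate above the hit cutoff set for the earlier primary screen, cut at about 25% in these data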;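 note: 0% = enzyme with DMSO and 100% = wells lacking pPAFAH enzyme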
Starred values were filed as active, the others as inactive. A selection: hits, their analogues and other compounds. The true share with any hit is near 2.9%.

Results for C=CC(C)(C)c1c(O)c(CC=C(C)C)c(O)c2c(=O)c3ccc(O)c(O)c3oc12 ?
pPAFAH FP inh: 45.4*; Fam108B inh: -11.9; PAFAH1B3 inh: 15.8; PME-1 primary: 14.2; PAFAH2 inh: -27.5; PAFAH1B2 inh: 3.0; pPAFAH confirm: 49.3*

What do the screens show for `O=C1c2ccc(-c3ccc(F)cc3OCc3ccccc3)cc2S(=O)(=O)c2cccc(C(=O)N3CCCC3)c21`?
pPAFAH FP inh: 46.1*; PAFAH1B3 inh: 4.7; PME-1 primary: 2.7; PAFAH2 inh: 8.5; PAFAH1B2 inh: 12.4; pPAFAH confirm: 45.1*

What do the screens show for `O=C(Cn1c(=O)n(Cc2ccco2)c(=O)c2c3c(sc21)CCCC3)Nc1ccccc1`?
pPAFAH FP inh: -30.5; Fam108B inh: -45.9; PAFAH1B3 inh: -12.4; PME-1 primary: -70.1; PAFAH2 inh: -18.9; PAFAH1B2 inh: -4.6

Results for COc1ccc(NC(=O)CS(=O)(=O)c2ccccc2Cl)cc1 ?
pPAFAH FP inh: -3.0; Fam108B inh: 1.8; PAFAH1B3 inh: 13.2; PME-1 primary: -3.1; PAFAH2 inh: -3.0; PAFAH1B2 inh: 4.0

How did Cc1ccc(C(=O)N2CCCC(N3CCN(c4ccccc4C)CC3)C2)c(=O)[nH]1 (stereo unspecified) do in these assays?
pPAFAH FP inh: 8.2; Fam108B inh: 2.1; PAFAH1B3 inh: 1.8; PME-1 primary: -1.1; PAFAH2 inh: 3.3; PAFAH1B2 inh: -0.3

Results for CCOC(=O)c1ccc(NC(=O)c2cccc(S(=O)(=O)N3CCN(C(C)=O)CC3)c2)cc1 ?
pPAFAH FP inh: 7.0; Fam108B inh: -0.6; PAFAH1B3 inh: 0.7; PME-1 primary: 0.0; PAFAH2 inh: -1.6; PAFAH1B2 inh: 0.6

What do the screens show for `Cc1ccccc1CNC(=O)C1CCN(c2nnc(N3CCCC3=O)s2)CC1`?
pPAFAH FP inh: 0.4; Fam108B inh: -0.3; PAFAH1B3 inh: 0.6; PME-1 primary: -3.0; PAFAH2 inh: 3.8; PAFAH1B2 inh: 4.2

How did Cc1ccc(-n2c(CCC(=O)O)ccc2-c2cccs2)cc1 do in these assays?
pPAFAH FP inh: 50.6*; Fam108B inh: -1.0; PAFAH1B3 inh: 3.0; PME-1 primary: -1.7; PAFAH2 inh: 6.6; PAFAH1B2 inh: 7.5; pPAFAH confirm: 12.8

What do the screens show for `COc1ccc(S(=O)(=O)NCc2ccc3c(c2)cc(C)n3C)cc1`?
pPAFAH FP inh: 12.8; Fam108B inh: 4.4; PAFAH1B3 inh: -0.6; PME-1 primary: 4.7; PAFAH2 inh: 18.9; PAFAH1B2 inh: 5.5

How did CCOC(=O)C(C(C)=O)c1c(Br)c(O)c(O)c2c(C(=O)c3ccc(C)cc3)coc12 (stereo unspecified) do in these assays?
pPAFAH FP inh: 47.1*; Fam108B inh: 6.0; PAFAH1B3 inh: 4.9; PME-1 primary: 0.0; PAFAH2 inh: 11.1; PAFAH1B2 inh: 1.8; pPAFAH confirm: 34.7*

How did CN1CCN(CC(=O)N2CCn3c4c(c5cc(C6CCCCC6)ccc53)CCCC42)CC1 (stereo unspecified) do in these assays?
pPAFAH FP inh: 36.3*; Fam108B inh: 1.1; PAFAH1B3 inh: 9.4; PME-1 primary: 1.6; PAFAH2 inh: -1.7; PAFAH1B2 inh: 5.4; pPAFAH confirm: 53.5*

How did C/C(O)=C(\N=Nc1cc(C)ccc1O)C(N)=O do in these assays?
pPAFAH FP inh: 8.8; Fam108B inh: 2.0; PME-1 primary: -3.2

Results for O=[N+]([O-])c1ccccc1N/N=C/c1cccc(O)c1O ?
pPAFAH FP inh: 49.6*; Fam108B inh: 7.7; PAFAH1B3 inh: 0.2; PME-1 primary: 3.1; PAFAH2 inh: 1.6; PAFAH1B2 inh: -1.8; pPAFAH confirm: 14.0

Results for CC(C)N1C(=O)CCC1C(=O)NCc1cccs1 (stereo unspecified) ?
pPAFAH FP inh: 4.7; Fam108B inh: -3.3; PAFAH1B3 inh: -2.7; PME-1 primary: 0.4; PAFAH2 inh: 1.1; PAFAH1B2 inh: 2.0

What do the screens show for `O=C(C[n+]1ccccc1)N/N=C/c1ccc(Cl)cc1`?
pPAFAH FP inh: 5.2; PAFAH1B3 inh: 5.3; PME-1 primary: -2.5; PAFAH2 inh: 1.1; PAFAH1B2 inh: 2.8

How did Cc1oc(-c2ccc(F)cc2)cc1-c1nn2c(-c3ccoc3C)nnc2s1 do in these assays?
pPAFAH FP inh: 35.5*; Fam108B inh: -2.9; PAFAH1B3 inh: 6.0; PME-1 primary: 7.5; PAFAH2 inh: 16.4; PAFAH1B2 inh: 0.1; pPAFAH confirm: 16.6

How did O=C(CSCc1n[nH]c(=O)[nH]1)NCCOc1cccc(Oc2ccccc2)c1 do in these assays?
pPAFAH FP inh: 36.0*; Fam108B inh: 0.3; PAFAH1B3 inh: 6.8; PME-1 primary: 1.9; PAFAH2 inh: -0.3; PAFAH1B2 inh: 6.5; pPAFAH confirm: 6.9

Results for CCOC(=O)c1c(C)n(-c2ccc(C)cc2)c2ccc(OCC(O)CNCCCO)cc12 (stereo unspecified) ?
pPAFAH FP inh: 11.3; Fam108B inh: -1.2; PAFAH1B3 inh: -4.2; PME-1 primary: -4.2; PAFAH2 inh: -1.4; PAFAH1B2 inh: 4.0

Results for CCCOc1cc(N(CC)CC)ccc1/C=C(/C#N)c1nc2ccc(C)cc2[nH]1 ?
pPAFAH FP inh: 19.1; Fam108B inh: 4.4; PAFAH1B3 inh: 2.8; PME-1 primary: 14.6; PAFAH2 inh: -3.7; PAFAH1B2 inh: -4.5

How did CCCCNC(=O)c1sc(=S)n2c1[nH]c(=O)c1ccc(C(=O)NCCc3ccc(OC)c(OC)c3)cc12 do in these assays?
pPAFAH FP inh: 39.8*; Fam108B inh: 11.3; PAFAH1B3 inh: 18.3; PME-1 primary: 21.1; PAFAH2 inh: 11.6; PAFAH1B2 inh: 19.9; pPAFAH confirm: 42.3*

Results for C=C(C)Cn1c(-c2ccc(OC)cc2)nc2ccccc21 ?
pPAFAH FP inh: 78.3*; Fam108B inh: 4.0; PAFAH1B3 inh: 8.6; PME-1 primary: 3.1; PAFAH2 inh: 6.3; PAFAH1B2 inh: 2.0; pPAFAH confirm: 12.0

Results for Cc1cc(/C=C2/SC(=S)N(c3cccc(C(F)(F)F)c3)C2=O)c(C)n1-c1cccnc1 ?
pPAFAH FP inh: 44.0*; Fam108B inh: 2.3; PAFAH1B3 inh: -6.2; PME-1 primary: -0.7; PAFAH2 inh: 23.7; PAFAH1B2 inh: 0.0; pPAFAH confirm: 42.2*

How did Cc1cc(SCC(=O)N/N=C/c2ccc(O)c(O)c2O)c(C)cc1Br do in these assays?
pPAFAH FP inh: 57.2*; Fam108B inh: 9.5; PAFAH1B3 inh: 13.1; PME-1 primary: 31.2*; PAFAH2 inh: 2.0; PAFAH1B2 inh: -6.0; pPAFAH confirm: 74.9*

High-throughput results deposited in PubChem BioAssay by The Scripps Research Institute Molecular Screening Center.
